Experimental data from the supplement of paper PMC6555819.

Assays:
Assay in all cases: PBM binding z-score (relative to random genomic background probes); higher = stronger binding; sequences stand for … in GC…GCGATTGACAGCGTAGAATGAAGG
[1] = system: RARb homodimer (NR concentration 270 nM)
Method in brief: (§1)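 Custom Agilent 4×180K protein-binding microarrays carried double-stranded probes. Their 34-nt variable regions held direct-repeat seeds, single-nucleotide variants, half-site ablations and random human genomic background sequences. Arrays were incubated 1 h with ligand-free nuclear receptor dimers in PBS pH 7.4, 2% milk, 0.02% Triton X-100, 1 mM DTT, 0.2 mg/mL BSA and 0.4 mg/ml salmon testes DNA. Antibodies against each partner (one per run) detected binding, and scanned fluorescence was regression-normalized. Binding z-scores use random background probes as reference.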

[2] = system: RARg:RXRa (NR concentration 270 nM, RXRa partner concentration 90 nM)
Method in brief: as §1

[3] = system: RARg homodimer (NR concentration 270 nM)
Method in brief: as §1

[4] = system: RXRa DBDmut IVT, anti-RXR (DBD mutation: RXRa K156A/R161A, NR concentration 90 nM)
Method in brief: as §1

[5] = system: RXRa homodimer (NR concentration 180 nM)
Method in brief: as §1

[6] = system: THRa:RXRa (NR concentration 90 nM, RXRa partner concentration 90 nM)
Method in brief: as §1

[7] = system: THRa homodimer (NR concentration 90 nM)
Method in brief: as §1

[8] = system: VDR homodimer (NR concentration 270 nM)
Method in brief: as §1

Sequence | PBM binding z-score [1] | PBM binding z-score [2] | PBM binding z-score [3] | PBM binding z-score [4] | PBM binding z-score [5] | PBM binding z-score [6] | PBM binding z-score [7] | PBM binding z-score [8]
TCTTGTAGATCAAGCAGATTAAGAAAGCCTGAGT | -0.625 | -0.157 | -0.298 | 0.446 | 0.2 | -0.439 | -0.521 | -0.466
GCTCTTAGTTGAAAGGGCAACCGAATGATTCTCG | 1.96 | 1.34 | 1.31 | 0.899 | 1.18 | 0.622 | -0.289 | 0.164
CCCGACAGGTGAGAAGGTAACTCAGCCTCGATTA | 0.604 | 0.562 | 0.328 | -0.142 | 0.298 | 0.229 | 0.474 | -0.11
TCTTGTAGATCAATAGAGGTAAAGAAAGTGCGCT | -0.162 | 0.0817 | 0.0168 | 0.436 | 0.364 | 1.9 | -0.539 | -0.6
ATCTCTAGCTAAGACTCAGTTCAGTGAAGAACGC | 0.502 | 0.00118 | -0.132 | 0.313 | 0.0167 | 0.338 | 0.471 | 1.11
CAAACTAGGTCACAGAGGTCAAAGGCCGTGCGTA | 5.17 | 7.3 | 7.71 | 3.23 | 8.06 | 4.42 | 2.89 | 6.86
TCATATCGGTAATACAGGTGAAAGTCGGCATCTA | 0.531 | 0.354 | 0.441 | 1.09 | 0.783 | 0.59 | 0.42 | 0.435
